# TEAD-YAP block – TEAD-YAP interaction inhibition; 640,000 tested, 1.4% active; inhibition, % at 9.12 µM; HEK-TIYL cells, TEAD-Gal4/YAP UAS-luciferase luminescence; in the data active = inhibition above about 32%;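 also: 0% = median of test compound wells and 100% = reference inhibitor wells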
# FBW7 activator – human FBW7 E3 ligase activation, primary screen | Q969H0 | AlphaScreen FBW7–phospho-cyclin E peptide binding, activator screen | normalized activity (activation), % at 26.1 µM | 650,000 tested, 0.13% active; in the data active = normalized activity above about 1.9%;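 also: purified mutant Fbw7 with reduced substrate affinity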
# Target sequence (Q969H0 whole entry, looked up): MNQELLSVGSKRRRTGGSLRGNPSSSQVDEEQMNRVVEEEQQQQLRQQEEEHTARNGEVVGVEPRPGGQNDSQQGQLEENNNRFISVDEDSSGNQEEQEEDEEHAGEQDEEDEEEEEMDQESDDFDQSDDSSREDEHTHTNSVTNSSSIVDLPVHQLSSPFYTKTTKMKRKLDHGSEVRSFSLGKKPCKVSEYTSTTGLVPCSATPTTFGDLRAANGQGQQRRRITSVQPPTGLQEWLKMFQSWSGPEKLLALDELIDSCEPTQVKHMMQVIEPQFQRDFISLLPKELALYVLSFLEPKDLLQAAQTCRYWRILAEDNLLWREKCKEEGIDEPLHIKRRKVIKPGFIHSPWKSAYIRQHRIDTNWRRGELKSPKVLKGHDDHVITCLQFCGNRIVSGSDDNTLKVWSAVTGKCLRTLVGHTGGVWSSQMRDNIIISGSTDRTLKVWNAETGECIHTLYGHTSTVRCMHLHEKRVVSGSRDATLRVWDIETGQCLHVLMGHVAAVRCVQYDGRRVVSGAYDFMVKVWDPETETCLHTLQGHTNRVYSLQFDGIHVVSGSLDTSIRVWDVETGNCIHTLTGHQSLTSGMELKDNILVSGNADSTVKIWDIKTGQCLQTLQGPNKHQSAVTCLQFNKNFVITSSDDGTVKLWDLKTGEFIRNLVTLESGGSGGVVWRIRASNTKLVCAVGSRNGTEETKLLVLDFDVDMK
# MITF inh – inhibitors of human MITF; AlphaScreen MITF homodimerization, bead proximity signal; inhibition, % at 2.6 µM; 650,000 tested, 0.91% active; O75030; in the data active = inhibition above about 50%;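 also: 0% = vehicle wells with protein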
# GPR151 ag – activates the human receptor GPR151; Q8TDV0; PathHunter beta-arrestin GPR151 cells, luminescence; activation, % at 11.2 µM; 650,000 tested, 1% active; in the data active = activation above about 4.9%;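 also: 0% = median of compound wells and 100% = cells with positive control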
# MITF confirm – human MITF inhibition, confirmation | shares compounds with MITF inh | AlphaScreen MITF homodimerization, biotin/His-MITF beads | inhibition, % at 2.6 µM | 4,700 tested, 16% active | AID 1259372;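 active = inhibition above a cutoff derived from the DMSO control wells, cut at about 28% in these data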;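 also: 0% = MITF dimer wells with DMSO only; inhibitors lower the bead chemiluminescence by keeping MITF from dimerizing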
# AlphaScreen DR – AlphaScreen optical interference, dose response counter-screen; shares compounds with MITF inh; 480 tested, 6% active; AlphaScreen optical interference counterscreen, cell-free; IC50, µM; call rule not given here
# AlphaScreen intf2 – AlphaScreen optical interference, counter-screen; AID 1259376; 4,700 tested, 7.6% active; LysRS AlphaScreen counterscreen, signal interference, triplicate; inhibition, % at 2.6 µM; shares compounds with MITF inh;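 active = inhibition above a cutoff derived from the DMSO control wells, cut at about 30% in these data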
# * marks the source's active call; other numbers are inactive results; x = no result shown. Rows were chosen to be rich in hits. Some 3.5% of all compounds tested hit in one or more screens of this group.
SMILES,TEAD-YAP block,FBW7 activator,MITF inh,GPR151 ag,MITF confirm,AlphaScreen intf2,others
CCCCNC(=O)c1cc(-c2ccc(Br)cc2)on1,-8,0,52*,-1,1,3,
Cc1ccn2cc(-c3ccc(NC(=O)CCc4ccccc4)cc3)nc2n1,-26,0,-9,-2,x,x,
N#C/C(=C/c1ccc2c(c1)OCO2)C(=O)NC1CCCC1,-45,0,-3,0,x,x,
CC1CCc2c(sc(NC(=O)/C=C/c3cccc([N+](=O)[O-])c3)c2C(N)=O)C1 (stereo not given),1,0,4,0,x,x,
CN1CCCN(Cc2c(F)cccc2F)CC1,0,1,78*,0,-9,-7,
O=C(CCn1c(SCC(=O)Nc2cccc(C(F)(F)F)c2)nc2ccccc2c1=O)NCCc1ccccc1,9,0,-1,1,x,x,
COCCn1nnnc1C(CC(C)C)N1CCN(c2cc(C)ccc2C)CC1 (stereo not given),-18,0,-8,0,x,x,
COc1ccc(CN2CCN(C(=O)c3cc(OC)c(OC)c(OC)c3)CC2)cc1Br,-4,1,52*,-2,6,2,
CCCN(CCC)S(=O)(=O)c1ccc(F)c(C(=O)Nc2ccccc2OCC)c1,0,0,12,3,x,x,
Cc1c(NC(=O)C(C)OC(=O)c2cc3c(s2)CCC3)c(=O)n(-c2ccccc2)n1C (stereo not given),8,0,80*,-1,80*,10,AlphaScreen DR=>6.7
CC(=O)c1ccc(NC(=S)NNC(=O)CC#N)cc1,1,0,93*,-2,12,10,
CCS(=O)(=O)C1=NN2C(=N)/C(=C\c3ccc(C)o3)C(=O)N=C2S1,-5,0,0,2,x,x,
O=c1[nH]c2ccccc2c(=O)n1CCCN1CCOCC1,-1,0,11,-1,x,x,
Cc1cc(OCCN2CCC(C)CC2)ccc1[N+](=O)[O-],-31,0,52*,0,1,8,
CC(C)CCOC(=O)c1ccc(NC(=O)c2ccncc2)cc1,27,0,-3,0,x,x,
CCOc1cc(CN2CCC(C(=O)NCC3CCCO3)CC2)ccc1O (stereo not given),0,0,58*,1,1,-2,
CC(CNC(=O)c1ccc(Cl)cc1)CN(C)C (stereo not given),2,0,-1,2,x,x,
CCOC(=O)CC1C(C(=O)OCC)=[N+]([O-])OC1C(=O)OCC (stereo not given),0,0,64*,0,22,19,
CCCC(CCC)c1nc2ccncc2[nH]1,-5,0,52*,4,-1,7,
O=C(N/N=C/c1ccccc1Cl)C(=O)NC1CCCCC1,2,0,15,2,x,x,
COc1ccc2cc3cc(C(=O)N4CCC(C(N)=O)CC4)sc3nc2c1,-15,0,-11,-1,x,x,
O=C(c1cccc(F)c1)N1CCN(Cc2ccncc2)CC1,-7,1,78*,-2,64*,-6,AlphaScreen DR=>5.7
CNCC(=O)Nc1c2c(nc3c1CCC3)CCCC2,0,0,61*,0,-2,-1,
CN1CC(=O)N2CCN(C(=O)NC3CCCCC3)C[C@@H]2C1=O,1,0,74*,0,74*,-4,AlphaScreen DR=>6.5
COc1cc(CN2CCN(Cc3ccco3)CC2)cc(OC)c1OC,4,0,71*,-1,-16,1,
SMILES,TEAD-YAP block,FBW7 activator,MITF inh,GPR151 ag,MITF confirm,AlphaScreen intf2,others
CC1(C)C(=O)Nc2ccccc2N1C(=O)CSc1nnc(-c2ccco2)n1N,-7,0,0,-2,x,x,
O=C(N/N=C/c1ccc([N+](=O)[O-])cc1)c1ccc(O)cc1,3,0,13,-1,x,x,
O=C(N/N=C/c1ccco1)c1cc(Cl)ccc1O,-16,0,2,-1,x,x,
COc1ccc(CN2CCN(Cc3ccc4c(c3)OCO4)CC2)cc1,-3,0,64*,0,14,13,
Cc1cc(C(C)(C)C)ccc1OCCN1CCN(C)CC1,2,0,87*,1,27,20,
Cc1cc(C)c(C)c(S(=O)(=O)N2CCN(c3cccc(C(F)(F)F)c3)CC2)c1C,-3,0,63*,2,4,17,
C=CCc1cc(Cl)ccc1OCCCN1CCN(C)CC1,7,0,79*,1,4,10,
Cc1ccc(Cn2cc(SCC(=O)Nc3cc(C)on3)c3ccccc32)cc1,13,0,9,0,x,x,
O=C(Nc1ccc([N+](=O)[O-])cc1Cl)c1cc(Br)ccc1O,-70,0,5,1,x,x,
CCOC(=O)c1c(NC(=O)CN(C)Cc2ccccc2)sc2c1CC(C)(C)NC2(C)C,8,-1,65*,1,0,7,
Cn1c(-c2cccc([N+](=O)[O-])c2)cnc1NCc1cccc(F)c1,-11,0,52*,0,-8,-8,
CC(C)CNC1CCN(c2ccc(C(=O)NC(C)c3ccccc3)cc2)CC1 (stereo not given),-7,0,-9,0,x,x,
CN(C)CCN(C)Cc1ccccc1F,-2,0,53*,1,-2,-2,
CC(=O)Nc1ccc(CN2CCc3c(nc(N4CC(C)OC(C)C4)[nH]c3=O)C2)cc1 (stereo not given),-8,0,8,0,x,x,
O=C(CN1CCSCC1)N/N=C/c1cccnc1,-7,0,51*,-1,-5,1,
COc1cccc(C2CC(c3cccs3)=NN2C(=O)CSc2nnc(CNC(=O)c3ccccc3)n2-c2ccccc2)c1OC (stereo not given),3,1,70*,0,-11,0,
c1ccc(Nc2nc(NC3CC3)c3ncn(C4CCCCC4)c3n2)cc1,-6,0,88*,0,3,4,
COc1ccc(CN2CCN(Cc3cccc(F)c3)CC2)cc1OC,3,0,64*,-1,19,18,
CC1=NN(c2cccc(C(=O)O)c2)C(=O)C1,-2,0,60*,0,14,25,
COc1ccc(C(=O)CC2(O)C(=O)N(Cc3ccccc3)c3ccccc32)cc1[N+](=O)[O-] (stereo not given),3,0,2,2,x,x,
c1cncc(-c2n[nH]c(C3CCN(Cc4ccncc4)CC3)n2)c1,-3,0,54*,-1,5,11,
O=C(N/N=C/c1ccc(O)cc1)c1ccccn1,-24,0,5,-7,x,x,
N#C/C=C(\c1ccc(F)cc1)N1CCN(c2ccccc2)CC1,-5,0,-3,-1,x,x,

# Compound activity as filed in PubChem.
